For assay [1], the target named is Cytochrome P450 1A2 (Homo sapiens) (UniProt P05177). The assay can be described thus: p450-cyp1a2 (AID 410; calls by dose curve; further: potency means the concentration at half of the fitted maximal effect). The method, boiled down: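 Luminescent readout of luciferin formed from Luciferin-ME by human CYP1A2; data normalized against complete inhibition by 57 uM furafylline. Enzyme 20nM, substrate 100uM at Km, 100mM KPO4 buffer, 60 min reaction at room temperature.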
Cytochrome P450 1A2 (Homo sapiens), sequence (P05177 whole entry, looked up): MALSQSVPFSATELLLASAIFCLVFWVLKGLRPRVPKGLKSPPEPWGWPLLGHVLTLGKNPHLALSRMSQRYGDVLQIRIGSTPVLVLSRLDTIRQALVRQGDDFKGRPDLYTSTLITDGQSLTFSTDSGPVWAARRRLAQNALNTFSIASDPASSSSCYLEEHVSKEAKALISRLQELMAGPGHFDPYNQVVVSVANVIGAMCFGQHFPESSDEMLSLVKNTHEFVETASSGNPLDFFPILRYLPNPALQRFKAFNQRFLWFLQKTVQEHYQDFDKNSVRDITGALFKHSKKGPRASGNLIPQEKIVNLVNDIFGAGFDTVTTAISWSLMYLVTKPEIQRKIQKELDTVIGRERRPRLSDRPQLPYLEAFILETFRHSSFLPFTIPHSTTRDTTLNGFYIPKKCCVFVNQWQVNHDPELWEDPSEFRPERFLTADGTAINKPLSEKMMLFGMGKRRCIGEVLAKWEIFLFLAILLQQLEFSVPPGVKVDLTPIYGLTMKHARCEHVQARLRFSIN

Assay [2] in a line: NFAT Signaling Pathway (AID 444; active means well fitted curve in either direction with a large enough effect, not every such curve was filed as active;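 further: carbachol stimulus at about its EC50 of 1 µM final; on the % scale 0 is the no-effect control and ±100 the full control effect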). The settings on record: Jurkat NFAT-bla M1, carbachol, beta-lactamase ratio, 5 h; at 7.69 µM (top of the series) unless noted. The method, boiled down:
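Read-out: CCF4 FRET ratio (460 nm/530 nm) after 1 h RT dye loading, used for %activity and AC50 from titration series. Cells: Jurkat NFAT-β-lactamase/M1 line, treated with compound plus 1 uM carbachol for 5 h, 37 °C.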

A short description of assay [3]: Stat Signaling Pathway (AID 446; active means well fitted curve in either direction with a large enough effect, not every such curve was filed as active;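 further: ME-180 cervical cancer cells given 40 pM IL-6 alongside compound; SIE-controlled beta-lactamase reporter measured as 460/530 nm FRET emission ratio; on the % scale 0 is the no-effect control and ±100 the full control effect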). As to conditions: ME-180 SIE beta-lactamase reporter, IL-6 stimulated, 5 h; at 7.69 µM (top of the series) unless noted. The method, boiled down:
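ME-180 cells carrying a SIE-driven beta-lactamase reporter are stimulated with 40 pM IL-6 for 5 h at 37C in the presence of compound. The 460/530 nm FRET substrate ratio is read after 2.5 h at RT. Data are normalised to 300 pM IL-6 and to 125 nM JAK inhibitor controls.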

The target of assay [4] is Glucocorticoid receptor (Homo sapiens) (UniProt P04150). The assay can be described thus: GR-GFP Redistribution (AID 450;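 active means compounds whose dose series gives a full or clear partial fitted curve of increased nuclear translocation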; further: potency means the concentration at half of the fitted maximal effect). As to conditions: U2OS GR-GFP nuclear translocation, laser cytometry, 2 h.
Assay [5] shares this target. Kind of assay: GR-EFC Redistribution (AID 451; calls by dose curve; further: potency means the concentration at half of the fitted maximal effect). The settings on record: CHO-K1 GR-EFC translocation, beta-gal luminescence, 2 h. In short, it runs like this: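 Translocation of GR-ED fusion to nuclear EA restores b-gal, read by luminescence after 1 h room-temperature detection. Engineered CHO-K1 biosensor cells, 1,000/well, exposed 2 h at 37 C to titrations up to 46 uM final.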

Assay [6] addresses Mitogen-activated protein kinase 10 (Mus musculus) (UniProt Q61831). Kind of assay: JNK3 AlphaScreen Assay (AID 530; active means well fitted curve in either direction with a large enough effect, not every such curve was filed as active;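 further: kinase came from lysate of stimulated human HepG2 cells; signal reports phosphorylation of biotinylated GST-cJun 1-79 at Ser73 with 10 µM ATP; on the % scale 0 is the no-effect control and ±100 the full control effect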). The method, boiled down: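 Compound titrations were preincubated 15 minutes at room temperature with substrate, antibody and pre-activated JNK3-containing HepG2 lysate. Reactions were started with 10 uM ATP and stopped with EDTA-containing bead buffer for AlphaScreen detection.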
A general note: In Alpha technology, singlet oxygen from a donor bead excites a nearby acceptor bead.

Assay [7] has as its target Cytochrome P450 3A4 (Homo sapiens) (UniProt P08684). Kind of assay: qHTS Assay for Activators of Cytochrome P450 3A4 (AID 885). Further: nearly all actives have a fitted effect of over 65% in size. The method, boiled down: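 Human CYP3A4 (20 nM) with Luciferin-PPXE at 25 uM (its KM) in 200 mM KPO4; 10 min compound preincubation, then NADPH regeneration and 60 min reaction at RT. Luciferin read by luminescence; normalized to 57 uM ketoconazole full inhibition.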
For orientation: qHTS replaces the single test concentration by a dilution series.

The target of assay [8] is Ubiquitin carboxyl-terminal hydrolase 1 (Homo sapiens) (UniProt O94782). The assay can be described thus: Inhibitors of USP1/UAF1: Pilot qHTS (AID 504865).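 Further: rhodamine fluorescence freed from ubiquitin-rhodamine substrate followed over time; top concentration of the series differs between compounds; on the % scale 0 is the no-effect control and ±100 the full control effect; nearly all actives have a fitted effect of over 35% in size.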 The method, boiled down: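 USP1/UAF1 complex (1nM) preincubated with compound 15 min at room temperature, then Ub-Rho substrate (150nM final) added. Fluorescence read kinetically at 480/540 nm, 6 reads every 60 seconds. Buffer: 50mM HEPES pH 7.8, 0.5mM EDTA, 0.1 mg/ml BSA, 1mM TCEP, 0.01% Tween-20.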
Ubiquitin carboxyl-terminal hydrolase 1 (Homo sapiens), sequence (O94782 whole entry, looked up): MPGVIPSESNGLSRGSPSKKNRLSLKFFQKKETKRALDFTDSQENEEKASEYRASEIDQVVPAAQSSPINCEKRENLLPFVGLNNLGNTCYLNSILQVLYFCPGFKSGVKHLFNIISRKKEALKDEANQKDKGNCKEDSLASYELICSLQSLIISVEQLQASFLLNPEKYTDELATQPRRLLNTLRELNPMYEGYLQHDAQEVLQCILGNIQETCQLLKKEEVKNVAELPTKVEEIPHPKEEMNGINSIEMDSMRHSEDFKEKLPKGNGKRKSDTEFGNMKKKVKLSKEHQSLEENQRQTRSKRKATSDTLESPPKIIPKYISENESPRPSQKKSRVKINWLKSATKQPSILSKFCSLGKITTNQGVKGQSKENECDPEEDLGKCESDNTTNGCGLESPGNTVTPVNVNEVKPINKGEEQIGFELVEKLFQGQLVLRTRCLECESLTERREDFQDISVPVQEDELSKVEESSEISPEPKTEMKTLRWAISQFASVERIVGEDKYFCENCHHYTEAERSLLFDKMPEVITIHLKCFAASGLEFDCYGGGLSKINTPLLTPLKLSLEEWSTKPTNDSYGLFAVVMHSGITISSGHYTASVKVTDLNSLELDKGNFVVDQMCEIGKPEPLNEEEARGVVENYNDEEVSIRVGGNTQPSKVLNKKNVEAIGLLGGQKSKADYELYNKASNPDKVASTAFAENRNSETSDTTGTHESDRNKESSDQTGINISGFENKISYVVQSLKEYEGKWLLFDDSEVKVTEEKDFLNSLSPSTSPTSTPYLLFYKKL

Assay [9] in a line: Primary qHTS for small molecule stabilizers of the endoplasmic reticulum resident proteome: Secreted ER Calcium Modulated Protein (SERCaMP) assay (AID 1508630). Further: on the % scale 0 is the no-effect control and ±100 the full control effect. The method, boiled down:
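GLuc-SERCaMP-expressing SH-SY5Y cells, pretreated 16 h with compound, are challenged with thapsigargin to empty ER calcium stores; after 4 h, coelenterazine is added directly to the medium and luminescence is imaged.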

Assay [10] addresses Rap guanine nucleotide exchange factor 3 (Homo sapiens) (UniProt O95398). Kind of assay: Confirmatory qHTS for antagonist of cAMP-regulated guanine nucleotide exchange factor 3 (EPAC1) (AID 1645880).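 Further: plate controls were DMSO only for no effect and full effect of the ATA control for full effect; nearly all actives have a fitted effect of over 55% in size.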 The method, boiled down:
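Nucleotide exchange uses 100 nM EPAC1, 250 nM RAP1B-BODIPY-GDP and 50 uM GDP, with compounds in a concentration-titration series. After 5 min at room temperature, fluorescence (480 nm ex/540 nm em) is read every 5 min for 30 min. Data are normalized to control ATA and DMSO.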

Assay [11] deals with Rap guanine nucleotide exchange factor 4 (Homo sapiens) (UniProt Q8WZA2). Kind of assay: Confirmatory qHTS for antagonist of cAMP-regulated guanine nucleotide exchange factor 4 (EPAC2) (AID 1645885). Further: on the % scale 0 is the no-effect control and ±100 the full control effect; nearly all actives have a fitted effect of over 25% in size.
Rap guanine nucleotide exchange factor 4 (Homo sapiens), sequence (Q8WZA2 whole entry, looked up): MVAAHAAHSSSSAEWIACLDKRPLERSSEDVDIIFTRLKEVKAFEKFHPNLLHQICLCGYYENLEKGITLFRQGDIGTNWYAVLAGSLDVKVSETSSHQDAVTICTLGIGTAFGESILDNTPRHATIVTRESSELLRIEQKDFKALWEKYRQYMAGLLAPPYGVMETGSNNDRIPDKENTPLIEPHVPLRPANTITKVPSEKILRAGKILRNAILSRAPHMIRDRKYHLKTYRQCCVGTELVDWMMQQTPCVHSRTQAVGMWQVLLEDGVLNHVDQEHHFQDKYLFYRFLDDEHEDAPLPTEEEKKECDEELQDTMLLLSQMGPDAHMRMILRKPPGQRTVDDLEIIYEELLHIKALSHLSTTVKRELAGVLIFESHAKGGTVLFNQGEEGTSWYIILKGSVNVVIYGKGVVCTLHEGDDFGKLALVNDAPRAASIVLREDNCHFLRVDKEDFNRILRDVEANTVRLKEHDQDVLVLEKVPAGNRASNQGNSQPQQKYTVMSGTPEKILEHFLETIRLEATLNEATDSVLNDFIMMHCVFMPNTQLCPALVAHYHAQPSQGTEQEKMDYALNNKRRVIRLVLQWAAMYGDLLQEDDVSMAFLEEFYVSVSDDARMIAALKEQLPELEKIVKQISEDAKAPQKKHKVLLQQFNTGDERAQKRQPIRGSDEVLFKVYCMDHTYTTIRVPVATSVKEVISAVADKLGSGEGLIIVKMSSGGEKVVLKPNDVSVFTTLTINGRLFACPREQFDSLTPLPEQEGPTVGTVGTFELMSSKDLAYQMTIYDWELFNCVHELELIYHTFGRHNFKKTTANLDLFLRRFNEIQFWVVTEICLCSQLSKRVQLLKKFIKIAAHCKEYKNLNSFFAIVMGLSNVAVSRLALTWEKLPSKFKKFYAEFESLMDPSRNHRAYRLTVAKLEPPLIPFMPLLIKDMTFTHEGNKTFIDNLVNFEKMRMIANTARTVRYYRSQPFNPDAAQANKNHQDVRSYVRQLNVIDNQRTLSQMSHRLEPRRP
The target of assay [12] is Lysosomal acid glucosylceramidase (Homo sapiens) (UniProt P04062). Kind of assay: Glucocerebrosidase-p2 (AID 348; in the data active means potency below about 10 µM; further: potency means the concentration at half of the fitted maximal effect). The settings on record: purified GBA, blue fluorogenic substrate, 40 min. The method, boiled down: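 Compounds titrated from 0.6 nM upwards against 0.2 nM enzyme in pH 5.9 citric acid/KH2PO4, taurocholate, tween-20; blue fluorogenic substrate 80 uM, 40 min room temperature, stopped and read Ex 365/Em 440 for AC50.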
Lysosomal acid glucosylceramidase (Homo sapiens), sequence (P04062 whole entry, looked up): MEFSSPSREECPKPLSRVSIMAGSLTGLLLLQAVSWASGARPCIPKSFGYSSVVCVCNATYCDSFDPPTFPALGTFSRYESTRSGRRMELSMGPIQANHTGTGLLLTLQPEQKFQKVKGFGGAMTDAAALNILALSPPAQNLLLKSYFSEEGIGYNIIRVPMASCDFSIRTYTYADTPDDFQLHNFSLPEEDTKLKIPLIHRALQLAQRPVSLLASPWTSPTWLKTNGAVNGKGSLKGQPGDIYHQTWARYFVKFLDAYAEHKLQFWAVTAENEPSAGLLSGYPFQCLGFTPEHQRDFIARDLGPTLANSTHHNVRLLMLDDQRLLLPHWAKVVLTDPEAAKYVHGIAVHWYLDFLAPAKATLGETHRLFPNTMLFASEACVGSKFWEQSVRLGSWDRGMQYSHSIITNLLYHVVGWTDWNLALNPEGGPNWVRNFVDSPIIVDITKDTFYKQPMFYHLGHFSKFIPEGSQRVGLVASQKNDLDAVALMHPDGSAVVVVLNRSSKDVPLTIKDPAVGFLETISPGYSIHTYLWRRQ

A short description of assay [13]: AP1 Signaling Pathway (AID 357; active means well fitted curve in either direction with a large enough effect, not every such curve was filed as active; further: on the % scale 0 is the no-effect control and ±100 the full control effect). The settings on record: ME-180 (cervical carcinoma) AP-1-bla reporter, EGF-induced, beta-lactamase ratio, 5 h; at 7.69 µM (top of the series) unless noted. In short, it runs like this: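 Read-out was the 460nm/530nm emission ratio (excitation 405nm) after CCF4 loading for 2.5 hours at room temperature. Cells carried an AP-1-driven beta-lactamase reporter, were stimulated with EC50 EGF plus compound for 5 hours, and AC50 values came from titrations.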

For assay [14], the target named is 3',5'-cyclic-AMP phosphodiesterase 4B (Homo sapiens) (UniProt Q07343). The assay can be described thus: qHTS Assay for Inhibitors of PDE-IV (AID 607; active means well fitted activation curve with a large enough effect in the main read-out, with a control signal flat, not every such curve was filed as active; further: % of control where 0% means no effect). The method, boiled down:
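HEK293 ACTOne cells with CNG channel (1000/well), endogenous PDE4; membrane potential dye, compounds up to 22.9 uM final. Fluorescence Ex 535/Em 590; RO 20-1724 (100 uM final) as reference.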

Assay [15] concerns the target Dual specificity protein kinase CLK4 (Homo sapiens) (UniProt Q9HAZ1). The assay can be described thus: qHTS Assay for Inhibitors of CDC-like Kinase 4 (ADP-FP Assay) (AID 1795). Further: on the % scale 0 is the no-effect control and ±100 the full control effect; nearly all actives have a fitted effect of over 60% in size. In short, it runs like this: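 Recombinant human Clk4 (6.25 nM) phosphorylated RS repeat peptide (100 uM) with 1 uM ATP in Tris pH 7.5/MgCl2/EGTA/DTT/Triton buffer for one hour. ADP was quantified by Transcreener competitive fluorescence polarization against an ADP calibration curve.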

Assay [16] concerns the target Rap guanine nucleotide exchange factor 3 (Homo sapiens) (UniProt O95398). The assay can be described thus: Confirmatory qHTS for agonist of cAMP-regulated guanine nucleotide exchange factor 3 (EPAC1) (AID 1645881).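 Further: EPAC1 catalysed release of BODIPY-GDP from Rap1B seen as fluorescence loss; 100% = effect of cAMP agonist control; nearly all actives have a fitted effect of over 75% in size.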
Assay [17] has as its target Rap guanine nucleotide exchange factor 4 (Homo sapiens) (UniProt Q8WZA2). The assay can be described thus: Confirmatory qHTS for agonist of cAMP-regulated guanine nucleotide exchange factor 4 (EPAC2) (AID 1645884).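 Further: nucleotide exchange releases bodipy-GDP from Rap1 and this lowers its fluorescence; on the % scale 0 is the no-effect control and ±100 the full control effect; nearly all actives have a fitted effect of over 65% in size.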
The target in assay [18] is Cytochrome P450 3A4 (Homo sapiens) (UniProt P08684). Kind of assay: qHTS Assay for Inhibitors and Substrates of Cytochrome P450 3A4 (AID 884). Further: potency means the concentration at half of the fitted maximal effect; nearly all actives have a fitted effect of over 50% in size. In short, it runs like this: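 20 nM human CYP3A4 with 25 uM Luciferin-PPXE (at KM) in 200 mM KPO4, preincubated 10 min with compound; NADPH regeneration started a 60 min RT reaction. Luciferin detected by luminescence, normalized to 57 uM ketoconazole as full inhibition.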
Cytochrome P450 3A4 (Homo sapiens), sequence (P08684 whole entry, looked up): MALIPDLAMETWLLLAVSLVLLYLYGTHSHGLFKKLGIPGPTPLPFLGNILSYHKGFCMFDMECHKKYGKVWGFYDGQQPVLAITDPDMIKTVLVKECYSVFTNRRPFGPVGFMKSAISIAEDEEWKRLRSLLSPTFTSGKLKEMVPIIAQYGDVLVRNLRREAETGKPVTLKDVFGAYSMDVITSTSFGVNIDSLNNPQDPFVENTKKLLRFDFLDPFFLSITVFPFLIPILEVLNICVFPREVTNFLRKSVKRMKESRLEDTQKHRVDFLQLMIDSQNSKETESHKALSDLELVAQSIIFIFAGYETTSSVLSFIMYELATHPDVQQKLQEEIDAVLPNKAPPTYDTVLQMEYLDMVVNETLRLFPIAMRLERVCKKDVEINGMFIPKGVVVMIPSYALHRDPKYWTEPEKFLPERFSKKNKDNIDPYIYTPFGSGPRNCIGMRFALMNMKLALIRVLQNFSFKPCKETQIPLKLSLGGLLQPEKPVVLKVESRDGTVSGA

Unmarked numbers belong to inactive results. Results filed as inconclusive are left out. The source made the active and inactive calls. Unless noted, the call rests on the fitted dose curve; in most records, active means well fitted curve in the direction sought with a large enough effect; inconclusive means small, poorly fitted or top-dose-only effect, or another doubt; inactive means no such curve, though single readings can be large; an effect the other way counts as inactive or inconclusive.

3',5'-cyclic-AMP phosphodiesterase 4B (Homo sapiens), sequence (Q07343 whole entry, looked up): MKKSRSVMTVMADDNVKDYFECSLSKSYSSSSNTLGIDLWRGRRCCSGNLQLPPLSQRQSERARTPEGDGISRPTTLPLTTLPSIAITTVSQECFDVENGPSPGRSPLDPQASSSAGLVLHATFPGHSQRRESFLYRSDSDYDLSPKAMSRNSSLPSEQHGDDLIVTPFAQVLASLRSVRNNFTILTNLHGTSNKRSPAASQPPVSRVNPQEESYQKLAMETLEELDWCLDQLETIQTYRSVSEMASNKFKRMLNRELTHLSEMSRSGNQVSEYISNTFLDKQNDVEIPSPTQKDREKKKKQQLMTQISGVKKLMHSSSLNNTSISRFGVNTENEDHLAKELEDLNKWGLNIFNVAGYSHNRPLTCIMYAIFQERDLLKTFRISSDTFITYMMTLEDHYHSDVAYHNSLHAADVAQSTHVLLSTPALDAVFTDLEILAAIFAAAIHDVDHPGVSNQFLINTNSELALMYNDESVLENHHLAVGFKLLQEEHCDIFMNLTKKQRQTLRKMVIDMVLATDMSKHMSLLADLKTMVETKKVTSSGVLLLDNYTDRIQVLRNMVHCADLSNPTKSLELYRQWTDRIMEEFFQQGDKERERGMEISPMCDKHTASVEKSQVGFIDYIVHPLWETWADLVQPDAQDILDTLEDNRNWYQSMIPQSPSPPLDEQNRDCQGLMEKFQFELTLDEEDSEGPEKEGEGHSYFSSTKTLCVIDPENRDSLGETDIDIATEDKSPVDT
Rap guanine nucleotide exchange factor 3 (Homo sapiens), sequence (O95398 whole entry, looked up): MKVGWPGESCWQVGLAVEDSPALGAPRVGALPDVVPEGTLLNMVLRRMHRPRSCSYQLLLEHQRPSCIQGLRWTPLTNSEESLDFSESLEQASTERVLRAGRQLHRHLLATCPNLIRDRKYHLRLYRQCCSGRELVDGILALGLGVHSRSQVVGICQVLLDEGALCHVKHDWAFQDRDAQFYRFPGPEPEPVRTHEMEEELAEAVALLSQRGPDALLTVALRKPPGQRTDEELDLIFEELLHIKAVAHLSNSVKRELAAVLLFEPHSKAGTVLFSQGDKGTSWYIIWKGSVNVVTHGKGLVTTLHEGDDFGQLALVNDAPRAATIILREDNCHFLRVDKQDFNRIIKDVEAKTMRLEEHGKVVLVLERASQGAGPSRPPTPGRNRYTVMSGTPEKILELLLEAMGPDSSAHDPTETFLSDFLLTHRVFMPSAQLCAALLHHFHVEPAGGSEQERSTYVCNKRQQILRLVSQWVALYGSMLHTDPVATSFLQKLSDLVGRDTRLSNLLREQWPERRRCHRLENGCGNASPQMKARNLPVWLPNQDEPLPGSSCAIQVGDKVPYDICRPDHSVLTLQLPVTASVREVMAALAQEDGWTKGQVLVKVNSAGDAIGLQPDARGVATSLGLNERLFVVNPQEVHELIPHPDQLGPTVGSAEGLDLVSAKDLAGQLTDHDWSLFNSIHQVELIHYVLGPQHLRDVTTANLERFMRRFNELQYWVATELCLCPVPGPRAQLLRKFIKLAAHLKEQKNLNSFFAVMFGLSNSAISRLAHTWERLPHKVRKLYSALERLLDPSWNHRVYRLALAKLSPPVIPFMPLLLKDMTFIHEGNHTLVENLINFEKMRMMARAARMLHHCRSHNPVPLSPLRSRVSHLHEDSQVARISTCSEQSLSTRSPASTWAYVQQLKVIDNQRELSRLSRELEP

For the compound `c1csc(CNc2ccnc(-c3ccc4c(c3)OCO4)n2)c1`, the Potency is 0.316 µM (active) in assay [1], over 46 µM in assay [4] and over 46 µM in [5]. Besides, the activity change, negative = inhibition in assay [2] is 11.2%. For the same compound, the activity, negative = inhibition in assay [3] was -12.2%. Further, the Potency entry in [6], in [7], in assay [8], in assay [10] and in assay [11] was “inactive” throughout. Besides, the result in assay [9] was inactive.

As to `O=c1c(-c2ccc(F)cc2)nc2cnc(Nc3ccccc3)nc2n1Cc1cccs1`, the Potency in [12] is over 11.4 µM; in assay [1], 2 µM (active); in assay [4], over 9.22 µM; in assay [5] it was over 46 µM. In addition, the activity change, negative = inhibition in assay [13] is -11.9%. Moreover, the Potency result in assay [6], in [14], in assay [10] and in [11] was “inactive” in each case. Further, the outcome in assay [9] was inactive.

For `O=c1c(-c2cccs2)nc2cnc(N3CCOCC3)nc2n1CCc1ccccc1`, the Potency in assay [12] is over 11.4 µM; in [4], over 9.22 µM; in [5] it was over 46 µM. The figures for the activity change, negative = inhibition in assay [13] and in assay [2] were 13.2% and 19.8%, respectively. Further, the activity, negative = inhibition in [3] is 18.4%. Also, the Potency result in assay [7], in assay [15], in [8], in assay [10] and in assay [11] was “inactive” each time. For the same compound, the result in assay [9] was inactive.

In the case of `CN(C)c1ncc2nc(CCc3ccccc3)c(=O)n(Cc3ccc(F)cc3)c2n1`, the Potency in assay [12] is over 11.4 µM; in assay [1], 10 µM (active); in assay [4], over 9.22 µM; in assay [5], over 46 µM. Also, the activity change, negative = inhibition is 8.4% in assay [13] and -4.39% in assay [2]. Also, in assay [3], the activity, negative = inhibition was 13.2%. Moreover, the Potency result in assay [14], in [7], in [10], in assay [16], in assay [17] and in assay [11] was “inactive” each time. Also, the result in [9] was inactive.

`COCCn1c(=O)c(-c2cc(F)cc(F)c2)nc2cnc(Nc3cccc(OC)c3)nc21`: the Potency in assay [12] was over 11.4 µM; in assay [1] it was 2.51 µM (active); in assay [4], over 9.22 µM; in [5], over 46 µM; in assay [18], 7.94 µM (active). The activity change, negative = inhibition in assay [13] was -16%; in assay [2], -16.5%. The activity, negative = inhibition in assay [3] is -3.85%. For the same compound, the Potency entry in assay [6], in assay [14], in assay [7], in assay [10], in [16] and in assay [11] was “inactive” in each case. The result in assay [9] was inactive.

In the case of `COc1cccc(-c2cc(NCc3ccc(OC)cc3OC)ncn2)c1`, the Potency in assay [12] was over 11.4 µM; in assay [1], 2 µM (active); in [4], over 46 µM; in assay [5], over 46 µM; in assay [18] it was 2.51 µM (active). For the same compound, in assay [2], the activity change, negative = inhibition was -8.15%. Besides, the activity, negative = inhibition in assay [3] is -9.18%. In addition, the Potency result in assay [6], in assay [14], in assay [7], in [15], in assay [8] and in assay [10] was “inactive” each time. Moreover, the Potency entry in [16] was “inactive”. Moreover, the result in assay [9] was inactive.
